MITF primary: human MITF inhibition, primary screen | AlphaScreen MITF homodimerization, bead proximity signal | inhibition, % at 2.6 µM | 0.91% of 650,000 active | AID 1259374; in the data active = inhibition above about 50%
GPR151 ag: activators of human GPR151 | AID 1508602 | 1% of 650,000 active | activation, % at 11.2 µM | PathHunter beta-arrestin GPR151 cells, luminescence; in the data active = activation above about 4.9%
FBW7 activator: activators of human E3 ligase FBW7. AlphaScreen FBW7–phospho-cyclin E peptide binding, activator screen. AID 1259310. Q969H0. normalized activity (activation), % at 26.1 µM. 0.13% of 650,000 active; in the data active = normalized activity above about 1.9%;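 note: purified mutant Fbw7 with reduced substrate affinity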
Target sequence (Q969H0 whole entry, looked up): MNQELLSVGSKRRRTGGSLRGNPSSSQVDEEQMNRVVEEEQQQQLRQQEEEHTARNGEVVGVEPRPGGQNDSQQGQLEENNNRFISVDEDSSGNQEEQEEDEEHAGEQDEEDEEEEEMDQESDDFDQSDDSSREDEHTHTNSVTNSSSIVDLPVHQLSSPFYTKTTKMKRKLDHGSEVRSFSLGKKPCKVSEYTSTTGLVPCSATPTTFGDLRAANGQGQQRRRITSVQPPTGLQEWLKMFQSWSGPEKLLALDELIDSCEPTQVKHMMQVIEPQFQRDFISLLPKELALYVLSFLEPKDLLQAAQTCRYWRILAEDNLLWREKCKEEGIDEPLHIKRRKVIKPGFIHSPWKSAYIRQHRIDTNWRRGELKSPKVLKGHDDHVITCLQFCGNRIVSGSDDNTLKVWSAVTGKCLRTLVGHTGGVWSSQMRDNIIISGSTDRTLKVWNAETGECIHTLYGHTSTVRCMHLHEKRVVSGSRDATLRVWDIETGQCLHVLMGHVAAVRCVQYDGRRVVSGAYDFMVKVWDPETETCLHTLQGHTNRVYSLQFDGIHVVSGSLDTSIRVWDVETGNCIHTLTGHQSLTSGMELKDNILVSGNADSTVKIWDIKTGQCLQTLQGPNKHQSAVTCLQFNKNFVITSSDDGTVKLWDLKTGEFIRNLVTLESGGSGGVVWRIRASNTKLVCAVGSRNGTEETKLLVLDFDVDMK
TEAD-YAP inh: TEAD-YAP interaction inhibition; HEK-TIYL cells, TEAD-Gal4/YAP UAS-luciferase luminescence; inhibition, % at 9.12 µM; 1.4% of 640,000 active; in the data active = inhibition above about 32%
A number is an active result; 0 = inactive; ! = not confirmed by another sample. Sampled rows, rich in hits. Any-hit rate of the full collection: about 3.5%.

SMILES | MITF primary | GPR151 ag | FBW7 activator | TEAD-YAP inh
CN(C)S(=O)(=O)N=C1C=CC(=NS(=O)(=O)N(C)C)C=C1 | 55 | 0 | 0 | 0
CCN1CCCC1CNC(=O)c1sc2ncn(CC(=O)Nc3cccc(C(F)(F)F)c3)c(=O)c2c1C (stereo not drawn) | 0 | 0 | 0 | 0
Cc1nc2c(C(=O)NCC3CCCO3)cnn2c(C)c1Cc1ccccc1 (stereo not drawn) | 0 | 0 | 0 | 0
COc1ccccc1CNC(=O)c1oc2ccc(S(=O)(=O)N3CCOCC3)cc2c1C | 0 | 0 | 0 | 0
C=CCn1c(Cl)c(/C=N/NC(=O)OCC)s/c1=N\S(=O)(=O)c1cccs1 | 0 | 0 | 0 | 45
COc1ccccc1-c1cc(C(=O)Nc2cc(OC)c(OC)c(OC)c2)no1 | 0 | 0 | 0 | 46
Cc1ccc(C)c(OCC(=O)NNC(=O)c2ccccn2)c1 | 0 | 0 | 0 | 37
O=[N+]([O-])c1cccc(CN2CCN(S(=O)(=O)Cc3ccccc3)CC2)c1 | 0 | 0 | 0 | 0
O=C(COC(=O)c1cc(F)c(F)cc1Cl)Nc1ccc(F)cc1 | 0 | 0 | 0 | 0
COc1ccc(OC)c(NC(=O)CNC(=O)c2nn(-c3ccc(OC)c(Cl)c3)c(=O)c3ccccc23)c1 | 0 | 0 | 0 | 36
COc1cc([N+](=O)[O-])cc(/C=N/NC(=O)c2ccccc2O)c1O | 78.7 | 0 | 0 | 0
CCN(CC)C(=O)C1CCCN(c2nc(Nc3ccc(NC(C)=O)cc3)nc(N(CC)CC)n2)C1 (stereo not drawn) | 0 | 0 | 0 | 0
Cc1ccc(C(=O)CNC(=O)c2ccccc2)cc1 | 0 | 0 | 0 | 65
CCN(CCO)C(=O)CCN1C(=O)/C(=C\c2ccccc2F)SC1=S | 0 | 0 | 0 | 0
CCn1ncc(CN2CCC(C(=O)Nc3cccc(-c4ccn[nH]4)c3)CC2)c1C | 0 | 0 | 0 | 0
COc1ccc(C2=Nn3c(nnc3-c3ccc(OC)cc3)SC2)cc1 | 0 | 0 | 0 | 49
Cc1cc(C(C)(C)C)ccc1OCCCn1ccnc1 | 0 | 0 | 0 | 0
COc1cccc(C(=O)Nc2ccc(Nc3cc(-n4cccn4)ncn3)cc2)c1 | 0 | 0 | 0 | 68
CC(=O)Nc1nc(-c2ccc3c(c2)CCN3C(C)=O)c(C)s1 | 0 | 0 | 0 | 53
Cc1cccc(C(=O)N[C@H](C(=O)Nc2nc3ccccc3[nH]2)C(C)C)c1 | 0 | 0 | 0 | 65.8
c1ccc(-n2cnc3c(NCc4nc5ccccc5[nH]4)nc(N4CCOCC4)nc32)cc1 | 0 | 0 | 0 | 82
Cc1ccc(-c2c(Nc3ccccc3C)c(=O)c2=O)cc1 | 0 | 0 | 0 | 49
Nc1ncc(-c2cccc3ncccc23)nc1NCc1ccccc1 | 0 | 0 | 0 | 48
N/C(=N\OC(=O)CCCCCN1C(=O)c2ccccc2C1=O)c1ccccn1 | 0 | 0 | 0 | 0
COc1ccc(C(=O)NC(=S)Nc2cc(C(=O)O)ccc2C)cc1 | 0 | 0 | 0 | 0
SMILES | MITF primary | GPR151 ag | FBW7 activator | TEAD-YAP inh
CC(C)(C)NCCOCCOc1ccccc1I | 0 | 0 | 0 | 0
Cc1nc2sccn2c(=O)c1CCN1CCC(=C(c2ccc(F)cc2)c2ccc(F)cc2)CC1 | 0 | 0 | 0 | 0
CCOc1ccc(N(C(C)C(=O)Nc2cc(Cl)ccc2OC)S(C)(=O)=O)cc1 (stereo not drawn) | 0 | 0 | 0 | 32.5
CN(CC(=O)OCC(=O)OC(C)(C)C)S(=O)(=O)c1ccc(Cl)cc1 | 0 | 0 | 0 | 0
COc1cccc(-n2cc(C(=O)Nc3nccs3)c3ccccc3c2=O)c1 | 0 | 0 | 0 | 43.0
COc1cc(OC)cc(C(=O)Nn2c(-c3cccc(C)c3)nc3ccccc3c2=O)c1 | 0 | 0 | 1.9 | 0
COc1ccc(C(=O)N2CCNC(=O)C2CC(=O)Nc2cccc(Cl)c2Cl)cc1 (stereo not drawn) | 0 | 0 | 0 | 0
O=C(NCCc1ccccc1)c1ccc(N2CCCCS2(=O)=O)cc1 | 0 | 0 | 0 | 0
COc1ccc(-c2nsc3c(N4CCC(C(N)=O)CC4)ncnc23)cc1 | 0 | 0 | 0 | 39
CCCN(CCC)C(=O)CSc1nc2ccsc2c(=O)n1CCCC(=O)O | 0 | 0 | 0 | 0
CCCNC(=O)c1ccc(CN(c2ccccc2)S(C)(=O)=O)cc1 | 0 | 0 | 0 | 0
COc1ccc(OC)c(NC(=O)COc2ccc(C(C)C)cc2)c1 | 0 | 0 | 0 | 0
Cc1ccc(-c2cccc3cnc(Nc4ccc5c(c4)OCO5)nc23)cn1 | 0 | 0 | 0 | 33
COCCCNC(=O)c1ccc(SCc2cccc(OC)c2OC)c([N+](=O)[O-])c1 | 0 | 0 | 0 | 61
COc1ccc(CC(=O)Nc2cccc(-c3ccc(N4CCOCC4)nn3)c2)cc1OC | 0 | 0 | 0 | 33.8
COCC(=O)NC1CCN(C(=O)N2c3ccccc3Sc3ccccc32)CC1 | 0 | 0 | 0 | 0
O=C(COc1ccccc1)NCCSc1c[nH]c2ccccc12 | 0 | 0 | 0 | 0
COc1ccc(-c2cn3cc(C)ccc3n2)cc1 | 0 | 0 | 0 | 82
NC(=O)CSc1nnnn1-c1ccc2c(c1)OCO2 | 0 | 0 | 0 | 0
CC(CC(=O)Nc1ccc(F)cc1F)S(=O)(=O)c1ccc2c(c1)OCC(=O)N2 (stereo not drawn) | 0 | 0 | 0 | 0
CC(=O)C1C(c2ccc(F)cc2)C2C(C)=NN=C2CC1(C)O (stereo not drawn) | 0 | 0 | 0 | 0
COc1ccc(Nc2ncnc3sc4c(c23)CCC4)cc1O | 0 | 0 | 0 | 37
N=C1c2ccccc2CN1CC(=O)c1ccc2c(c1)OCCO2 | 0 | 0 | 0 | 77
Cc1ccc(OCC(O)CN2CCN(c3ccccc3F)CC2)c(C(C)(C)C)c1 (stereo not drawn) | 0 | 0 | 0 | 0
COc1cccc(/C=N\Nc2ncc(F)c(N3CCOCC3)n2)c1O | 86 | 0 | 0 | 41
SMILES | MITF primary | GPR151 ag | FBW7 activator | TEAD-YAP inh
CC(C)n1cnc2c(NCc3nc4ccccc4[nH]3)nc(-c3csc4ccccc34)nc21 | 0 | 0 | 0 | 0
COc1cccc(C=Nc2ccc3[nH]ncc3c2)c1O | 0 | 0 | 6.3 | 0
CN(CCc1ccccn1)Cc1ccc(C(=O)NCC2CCCO2)c(=O)[nH]1 (stereo not drawn) | 0 | 0 | 0 | 0
COc1ccc2c(c1)C(C)CC(C)(C)N2C(=O)NC1CCCCC1 (stereo not drawn) | 0 | 0 | 0 | 0
Cc1cccc(C(=O)Nc2nc3ccccc3[nH]2)c1 | 0 | 0 | 0 | 32.1
Cc1cccc(NC(=O)COc2ccccc2Br)c1 | 0 | 0 | 0 | 0
CCCn1cc(-c2ccc(Nc3nccc(-c4cncc(N5CCOCC5)c4)n3)cc2)cn1 | 0 | 0 | 0 | 47
COc1cccc(C(=O)Nc2noc3ccccc23)c1 | 0 | 0 | 0 | 57
CC1=NN(c2nc3ccccc3o2)C(=O)/C1=C\N(C)C | 0 | 0 | 0 | 92.4
O=C(Nc1cccc(Cl)c1Cl)c1cc(S(=O)(=O)NC2CCCCC2)ccc1F | 0 | 0 | 0 | 0
OCCC1CCCCN1c1ccnc2c(-c3ccc(O)cc3)cnn12 (stereo not drawn) | 0 | 0 | 0 | 93
CN(CCc1nc2ccc(F)cc2[nH]1)C(=O)c1cc(COc2cccc3cnccc23)on1 | 0 | 0 | 0 | 55
Clc1ccccc1CCNc1ncnc2ccccc12 | 0 | 0 | 0 | 34.9
Clc1cccc(-c2cnc3ccc(NCc4ccccn4)nn23)c1 | 0 | 0 | 0 | 0
CCCCc1ccc(-c2nc(Nc3ccc(C(F)(F)F)cc3)c3ccccc3n2)cc1 | 0 | 0 | 0 | 38
CC(C)[C@@H](CO)Nc1ccc2ncc(-c3cccc(O)c3)n2n1 | 0 | 0 | 0 | 38.5
COc1cc(CNc2ccc3c(c2)ncn3C)cc(OC)c1OC | 0 | 0 | 0 | 63

Screening data from PubChem.
